Bioassay records as filed in PubChem BioAssay.
Lassa entry inh – inhibitors of Lassa virus binding or cell entry | Lassa virus pseudotype entry inhibition, cell reporter | hit rate 1.2% among 300,000 | Potency, µM (doses to about 37.9 µM), without a hit: at the top dose activity change, negative = inhibition, actives largely listed as inhibitors; calls by dose curve; tested in HEK293 cells; also: potency is read from the fitted curve at half-maximal effect; nearly all actives have a fitted effect of over 50% in size
Marburg entry inh – inhibitors of Marburg virus binding or cell entry; AID 540276; hit rate 1.8% among 300,000; Potency, µM (doses to about 37.8 µM), for inactives: at the highest dose activity change, negative = inhibition, most hits filed as inhibitors; Marburg virus pseudotyped entry inhibition, cell reporter; calls by dose curve; tested in HEK293 cells; also: potency is read from the fitted curve at half-maximal effect
HCMV antiviral – blocks human cytomegalovirus replication | HFF cells, HCMV-luciferase reporter, 72 h; stronger effect = lower value | activity change, negative = inhibition, % at 57.5 µM | hit rate 4.5% among 410,000; in the data active = activity change below about -60%; inconclusive = no clear call, values can overlap the other calls; inactive = above about -39%
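Inhibition of viral replication was scored as loss of reporter luminescence in HFFs infected with HCMV-luciferase (MOI 1 PFU/cell) for 72 h; compounds tested at 2 doses, normalized to buffer and Salinomycin controls.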
FMDV inh – foot and mouth disease virus antiviral activity. FMDV antiviral cell-based qHTS. AID 1159524. hit rate 1.2% among 410,000. Potency, µM (top dose mostly 57.9 µM), inactives show top-dose activity change, negative = inhibition, most hits filed as inhibitors; calls by dose curve; tested in HEK293T cells; also: read-out not given here; potency is read from the fitted curve at half-maximal effect; nearly all actives have a fitted effect of over 45% in size
Numbers without * were called inactive; ? = inconclusive; · = not tested or not shown; ! = not active in a repeat; [ ] = dose if it differs, or a comment. A selection: hits, their analogues and other compounds. The true share with any hit is near 6.2%. % is scaled to controls: 0 for no effect and ±100 for the full control effect.

SMILES	Lassa entry inh	Marburg entry inh	HCMV antiviral	FMDV inh
COc1ccc(Cn2c(C(=O)O)c(CNCCc3cc(OC)ccc3OC)c3ccc(C)cc32)cc1	?	·	-105*	-23%
COc1ccc(C(=O)NCCSCc2ccc(C)cc2)cc1	?	0%	-29	-17%
Cc1cc(=O)oc(C)c1C(=O)Nc1ccc2nsnc2c1	6%	24%	32	25µM*
c1nc(NCc2ccc3c(c2)OCO3)c2cc(-c3ccc4c(c3)OCCO4)ccc2n1	·	·	-28	?
CCNC(=O)c1c(NC(=O)c2nc(S(=O)(=O)CC)ncc2Cl)sc2c1CCCC2	7.9µM*	2%[46.1 µM]	-101*	?
CCCCn1c(N2CCC(Cc3ccccc3)CC2)nc2c1c(=O)[nH]c(=O)n2C	?	?	-28	28µM*
Cc1ccc(-c2cc(C(F)(F)F)n3nc(C(=O)N4CCN5CCCC5C4)cc3n2)cc1 (stereo not drawn)	1%[46.1 µM]	?	-24	-2%
Cc1cc(NC(=O)COC(=O)c2ccccc2S(=O)(=O)N(C)c2ccccc2)no1	2.5µM*	?	-101*	?
O=C(NCC1CC1)c1ccc2sc([C@H]3C[C@H](O)[C@@H](CO)O3)nc2c1	·	·	-102*	-2%
Cc1nn(Cc2ccc(Cl)cc2)c(C)c1NC(=O)CSc1nc2c(c(C(F)(F)F)n1)CCc1ccccc1-2	-20%[14.3 µM]	12µM*	-30	-22%
O=C(COc1ccccc1)Nc1ccc(-c2nnc(-c3ccco3)o2)cc1	1%	5%	135	7%
COc1cc(-c2nc3ccccn3c2NCc2ccccc2)ccc1SC1CCCCC1	·	·	·	22µM*
Cc1cc(-n2c(C)cc(C(=O)CSc3nnc4sc5ccccc5n34)c2C)no1	3%	-8%	-2	·
NC(C(=O)O)C1ON=C(Cl)C1O (stereo not drawn)	-12%	-2%	-86*	-6%
Cc1cc(Oc2ccc(C)c(Cl)c2)nc(SCC(=O)c2ccccc2)n1	?	?	-74*	?
CCCCCn1c(=O)c(C(=O)NCc2ccncc2)c(O)c2ccccc21	?	?	-88*	-14%
CCCCn1c(=O)c(C(=O)Nc2ccccn2)c(O)c2ccccc21	·	·	-78*	-16%
O=c1[nH]c2ccccc2n1C1CCN(C(c2ccccc2OC(F)(F)F)c2nnnn2-c2ccc3c(c2)OCCO3)CC1 (stereo not drawn)	·	·	-106*	?
CC(NC(=O)C1c2ccccc2Oc2ccccc21)C1CCCO1 (stereo not drawn)	-2%[46.1 µM]	-13%[46.1 µM]	-7	-4%
Cc1cc(=O)oc(C)c1C(=O)Nc1ccc2ncccc2c1	0%	1%	-31	-11%
CCOC(=O)N1CCN(C(=O)c2ccc(N(Cc3ccccc3Cl)S(C)(=O)=O)cc2)CC1	?	-14%[46.1 µM]	-7	-5%
CC#C[C@]1(O)CC[C@H]2[C@@H]3CCC4=CC(=O)CCC4=C3[C@H](c3ccc(N(C)C)cc3)C[C@@]21C	·	?	·	0%
CC(=O)NNC(=O)c1[nH]c2ccc(Cl)cc2c1-c1ccccc1	·	·	-4	-1%
O=C(CSc1ncnc2ccccc12)NC1CCS(=O)(=O)C1 (stereo not drawn)	-2%	?	?	-22%
Cc1nc2ccc(S(=O)(=O)CCC(=O)Nc3ccc(Cl)cc3)cc2s1	6%[46.1 µM]	·	8	-23%
SMILES	Lassa entry inh	Marburg entry inh	HCMV antiviral	FMDV inh
O=C(c1ccc(Oc2ccc(C(F)(F)F)cc2[N+](=O)[O-])cc1)N1CCOCC1	?	?	-83*	?
COc1ccccc1CNc1ncc(-c2ccc(F)cc2)n1C	·	·	-14	14%
CCN(CC)C(=O)CSc1nc2c(sc(=S)n2-c2ccccc2)c(=O)n1-c1ccc(OC)c(OC)c1	·	·	-68*	-19%
CC12CC(c3ccccc3O1)N(C(=O)c1ccco1)C(=S)N2c1ccccc1 (stereo not drawn)	?	16µM*	12	-15%
N#Cc1cccc(NC(=O)CN2NS(=O)(=O)c3ccccc3C2=O)c1	21%	12%	20	-2%
COc1ccc(N2C(=O)C(F)(F)C2c2ccc(C)cc2)cc1OC (stereo not drawn)	-3%[46.1 µM]	-11%[46.1 µM]	-1	-14%
CCCCn1c(N)c(NCC)c(=O)[nH]c1=O	3%	4%	3	-8%
CN1CCN(C2CN(Cc3ccc([N+](=O)[O-])cc3)S(=O)(=O)C2)CC1 (stereo not drawn)	·	·	-5	-11%
O=C(Nc1ccc2nc(SCCOc3ccccc3)sc2c1)c1ccc2c(c1)OCO2	13%[46.1 µM]	14%[46.1 µM]	-12	?
Clc1ccc(-c2cn(-c3ccccc3)c3[n+]2CCS3)cc1	?	?	-72*	-16%
COc1ccccc1C(CCNCc1ccc(N(C)C)cc1)c1ccc(OC(C)C)cc1 (stereo not drawn)	·	·	-101*	?
